Source: PubChem (National Center for Advancing Translational Sciences (NCATS))
In the library only some 7.4% were active in any assay of this set; here they are far more common.
NPC1 prom act = activates the NPC1 promoter | hit rate 2.4% among 320,000 | Potency, µM (doses to about 9.22 µM), without a hit: at the top dose activation, actives largely listed as activators | Huh7 NPC1 promoter luciferase reporter, 24 h; note: % of control where 0% means no effect; nearly all actives have a fitted effect of over 60% in size
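NPC1 promoter–luciferase Huh7 cells; 24 h compound; luminescence.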
ELG1 genotox = genotoxicity induction in ELG1-luciferase HEK293T cells | Potency, µM (top dose mostly 46 µM), without a hit: at the top dose activity change, positive = activation, most hits filed as activators | AID 504466 | HEK293T ELG1-luciferase reporter, luminescence, 16 h | hit rate 1.3% among 330,000; note: % of control where 0% means no effect; nearly all actives have a fitted effect of over 60% in size
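Cells (2,000/well) expressing the ELG1-luciferase fusion are dosed by pin tool and kept 16 hr at 37 °C, 5% CO2. Signal comes from ONE-Glo luciferase reagent after 30 min at room temperature.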
Rab9 promoter act = Rab9 promoter activation; Potency, µM (doses to about 9.22 µM), for inactives: at the top dose activation, negative = inhibition, hits mostly activators; hit rate 2.8% among 320,000; AID 485297; Huh7 Rab9 promoter-luciferase reporter, luminescence, 24 h; note: % of control where 0% means no effect; nearly all actives have a fitted effect of over 60% in size
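Stable Rab9-luc Huh7, 1500 cells/well, 2 h settle; cmpd in DMSO, 24 h, 37 °C/5% CO2; luciferase reagent 10 min RT; luminescence.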
p53 reactivator = re-activators of mutant p53; H1299 p53-A138V BP100-luciferase reporter, luminescence, 24 h; Potency, µM (highest dose often 92.2 µM), for inactives: top-dose activity change, positive = activation, hits mostly activators; hit rate 0.063% among 320,000; AID 504706; note: % of control where 0% means no effect; nearly all actives have a fitted effect of over 45% in size
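p53-null H1299 cells stably carrying temperature-sensitive p53-A138V and a BP100-luciferase reporter were pinned with compounds (4-point, 1:5 series) and held 24 hrs at 37 deg C. Luminescence was read 10 min after detection reagent.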
SMN2 splice enh = increases expression of the SMN2 splice variant; HEK293 SMN2-luciferase splicing reporter, luminescence, 30-36 h; Potency, µM (doses to about 46.1 µM), for the others: top-dose activity change, positive = activation, actives largely listed as activators; hit rate 2.8% among 210,000; note: % of control where 0% means no effect; nearly all actives have a fitted effect of over 55% in size
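qHTS luciferase splicing reporter: luminescence rises when SMN2 exon 7 is included in transfected HEK293 cells. Compound exposure lasted 30-36 h at 37C, with 4.5 mM final sodium butyrate as control, followed by a ONE-Glo read.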
FLuc modulator = inhibits or activates purified firefly luciferase, miR-21 counter-screen. purified FLuc, Km substrates, luminescence inhibition. Potency, µM (titrated, usually from 57.5 µM), inactives show at the highest dose activity change, negative = inhibition, most hits filed as inhibitors. hit rate 6.9% among 360,000. AID 588342;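 note: plate controls were vehicle for no effect and reference inhibitor for full effect; nearly all actives have a fitted effect of over 55% in size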
Target sequence (P08659 whole entry, looked up): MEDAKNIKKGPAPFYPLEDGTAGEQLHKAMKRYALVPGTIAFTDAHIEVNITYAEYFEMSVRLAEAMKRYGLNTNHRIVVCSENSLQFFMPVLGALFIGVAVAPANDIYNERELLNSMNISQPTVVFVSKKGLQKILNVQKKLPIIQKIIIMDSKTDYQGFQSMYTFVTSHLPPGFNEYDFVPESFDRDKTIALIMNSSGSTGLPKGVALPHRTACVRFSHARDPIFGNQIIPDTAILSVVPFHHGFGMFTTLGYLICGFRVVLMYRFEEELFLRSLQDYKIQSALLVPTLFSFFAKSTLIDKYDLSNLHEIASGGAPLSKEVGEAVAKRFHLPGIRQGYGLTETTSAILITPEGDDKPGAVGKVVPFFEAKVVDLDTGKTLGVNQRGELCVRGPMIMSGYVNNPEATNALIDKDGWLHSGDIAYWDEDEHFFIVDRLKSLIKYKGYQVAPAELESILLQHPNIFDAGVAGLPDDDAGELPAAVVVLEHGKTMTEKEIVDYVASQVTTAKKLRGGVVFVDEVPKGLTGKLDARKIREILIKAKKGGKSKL
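Purified P. pyralis luciferase, 10 nM final, with Km-level 10 uM D-luciferin and 10 uM ATP in 50 mM Tris acetate pH 7.5, 10 mM Mg acetate, 0.01% Tween-20, 0.05% BSA; 6-point qHTS titration about 60 µM downward; luminescence read.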
An asterisk follows results filed as active; u = inconclusive; x = not tested or not shown; ! = repeats disagree; [ ] = dose if it differs, or a comment. Calls come from the whole dose curve; as a rule, active = well fitted curve in the direction sought with a large enough effect; inconclusive = small, poorly fitted or top-dose-only effect, or another doubt; inactive = no such curve, though single readings can be large; an effect the other way counts as inactive or inconclusive. Potency is the fitted concentration of half-maximal effect.

SMILES	NPC1 prom act	ELG1 genotox	Rab9 promoter act	p53 reactivator	SMN2 splice enh	FLuc modulator
Cc1ccc(/C=C/C(=O)Nc2ccc(S(=O)(=O)Nc3ncccn3)cc2)cc1	-5%	7%	0%	-1%	-2%	9.5µM*
CC(=O)c1cc2c(cc1NC(=O)CSc1nc3ccccc3o1)OCO2	20%	10µM*	u	7%	u	0%
CCCOc1ccc(-c2csc(N)n2)cc1[N+](=O)[O-]	u	u	2.8µM*	u	11µM*	11µM*
Nc1nc(SCc2ccccc2Cl)cc(C(=O)O)n1	x	x	x	x	-6%[9.22 µM]	x
CCn1c(CN2CCCCC2)nc2cc(NC(=O)c3ccc([N+](=O)[O-])cc3)ccc21	x	x	x	x	x	0%
COc1ccccc1C(=O)NC(CCSC)C(=O)OCC(=O)N1CCCC1=O (centres undefined)	-1%	-1%	0%	0%	x	-1%
COc1ccc(-c2nn(-c3ccccc3)cc2C(N)=O)cc1OC	9%	2%	2%	7%	x	17µM*
COc1ccc(OC)c(CCNC(=O)c2cc3cccc4c3n2CCS4)c1	x	x	x	x	x	-3%
c1ccc(-n2nc3c(ccc4cnnc43)[nH]2)cc1	2.5µM*	u	1.8µM*	u	u	7.6µM*
CSc1ccccc1C(=O)Nc1ccc2c(c1)OCO2	0%	7%	7%	17%	u	u
N#C/C(=C/c1cccnc1)c1ccccc1	4%	4%	3%	u	x	-16%
Cc1cc(C(=O)NCc2ccccc2)c2c(C)nn(-c3cccc(Cl)c3C)c2n1	x	x	x	x	x	17%
COC(=O)c1nc2ccc(N3CCOCC3)cc2c(C)c1C(=O)OC	u	-3%	2.8µM*	15%	10µM*	2.4µM*
Cc1ccc2nc(-c3ccc(NC(=O)COc4ccccc4)cc3)sc2c1	x	x	x	x	1.3µM*	3µM*
O=C(Nc1nnc(C(F)(F)F)s1)c1c(F)cccc1F	12%	-7%	5%	9%	x	u
O=C(Nc1ccccc1C(=O)N/N=C/c1ccco1)c1ccc(F)cc1	-2%	-1%	-4%	18%	14%	8.5µM*
CN=C1S/C(=C\c2cc(C)n(-c3ccccc3F)c2C)C(=O)N1C	u	u	1.6µM*	4%	-46%	0.34µM*
O=C(Nc1ccon1)c1cc2c(s1)CCCCCC2	3.2µM*	4.5µM*	3.5µM*	u	13µM*	6µM*
Cc1cccc(NC(=S)NNC(=O)c2ccco2)c1	-3%	1%	1%	14%	19%	u
Cc1ccc(C(=O)NCCc2csc(C)n2)cc1	u	18µM*	3.2µM*	11%	14µM*	9.5µM*
Clc1ccsc1-c1ccc2ccccc2n1	u	u	u	u	u	11µM*
COc1ccccc1C(=O)Nc1ccccc1SC(=O)c1ccccc1OC	u	12µM*	u	13µM*	x	5.4µM*
Nc1cnn([C@@H]2O[C@H](CO)[C@@H](O)[C@H]2O)c(=O)n1	x	x	x	x	22µM*	x
O=C(Nc1ccc(Br)cc1)c1cc(-c2ccc3c(c2)OCO3)on1	-9%	4%	-11%	3%	x	-2%
Cc1cc(N2CCN(C(=O)c3ccco3)CC2)c2ccccc2n1	-3%	-2%	-3%	-3%	x	5%
O=C(NNc1nc2cc3c(cc2s1)OCCO3)c1ccccc1	u	u	u	5%	20µM*	9.5µM*
N#CCC(=O)Nc1ccc(C(=O)OCC(=O)c2ccc3c(c2)OCCO3)cc1	u	12%	u	13%	-5%	11µM*
COc1ccc(C(C(=O)NC(C)(C)C)N(C(=O)CCC(=O)Nc2cc(C)on2)c2cccc(F)c2)cc1 (centres undefined)	-5%	5%	-3%	6%	x	0%
NC(=O)c1cc2ccccc2o/c1=N/NC(=O)c1cccs1	12%	-2%	6%	4%	15%	-3%
Cc1ccc(-c2nc3nc4ccccc4nc3n2Cc2ccco2)cc1	4%	2.9µM*	12%	u	8.9µM*	11µM*
